From the supplement of paper PMC6555819

Legend:
Assay in all cases: PBM binding z-score (relative to random genomic background probes); higher = stronger binding; sequences stand for … in GC…GCGATTGACAGCGTAGAATGAAGG
[1] = test system: PPARg:RXRa DBDmut IVT, anti-RXR (DBD mutation: RXRa K156A/R161A, NR concentration 270 nM, RXRa partner concentration 90 nM)
Outline: (§1)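 Custom Agilent 4×180K protein-binding microarrays carried double-stranded probes. Their 34-nt variable regions held direct-repeat seeds, single-nucleotide variants, half-site ablations and random human genomic background sequences. Arrays were incubated 1 h with ligand-free nuclear receptor dimers in PBS pH 7.4, 2% milk, 0.02% Triton X-100, 1 mM DTT, 0.2 mg/mL BSA and 0.4 mg/ml salmon testes DNA. Antibodies against each partner (one per run) detected binding, and scanned fluorescence was regression-normalized. Binding z-scores use random background probes as reference.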

[2] = test system: PPARg:RXRa IVT, anti-PPARg (NR concentration 270 nM, RXRa partner concentration 90 nM)
Outline: as §1

[3] = test system: PPARg DBDmut:RXRa IVT, anti-PPARg (DBD mutation: PPARg1 K132A/R137A, NR concentration 270 nM, RXRa partner concentration 90 nM)
Outline: as §1

[4] = test system: PPARg DBDmut IVT, anti-PPARg (DBD mutation: PPARg1 K132A/R137A, NR concentration 270 nM)
Outline: as §1

[5] = test system: PPARg homodimer (NR concentration 180 nM)
Outline: as §1

[6] = test system: PXR:RXRa (NR concentration 270 nM, RXRa partner concentration 90 nM)
Outline: as §1

[7] = test system: PXR homodimer (NR concentration 270 nM)
Outline: as §1

[8] = test system: RARa:RXR (NR concentration 270 nM, RXRa partner concentration 90 nM)
Outline: as §1

[9] = test system: RARa homodimer (NR concentration 270 nM)
Outline: as §1

[10] = test system: RARb:RXRa (NR concentration 270 nM, RXRa partner concentration 90 nM)
Outline: as §1

[11] = test system: RARb homodimer (NR concentration 270 nM)
Outline: as §1

[12] = test system: RARg:RXRa (NR concentration 270 nM, RXRa partner concentration 90 nM)
Outline: as §1

[13] = test system: RARg homodimer (NR concentration 270 nM)
Outline: as §1

[14] = test system: RXRa DBDmut IVT, anti-RXR (DBD mutation: RXRa K156A/R161A, NR concentration 90 nM)
Outline: as §1

[15] = test system: RXRa homodimer (NR concentration 180 nM)
Outline: as §1

[16] = test system: THRa:RXRa (NR concentration 90 nM, RXRa partner concentration 90 nM)
Outline: as §1

[17] = test system: THRa homodimer (NR concentration 90 nM)
Outline: as §1

[18] = test system: VDR homodimer (NR concentration 270 nM)
Outline: as §1

Sequence | PBM binding z-score [1] | PBM binding z-score [2] | PBM binding z-score [3] | PBM binding z-score [4] | PBM binding z-score [5] | PBM binding z-score [6] | PBM binding z-score [7] | PBM binding z-score [8] | PBM binding z-score [9] | PBM binding z-score [10] | PBM binding z-score [11] | PBM binding z-score [12] | PBM binding z-score [13] | PBM binding z-score [14] | PBM binding z-score [15] | PBM binding z-score [16] | PBM binding z-score [17] | PBM binding z-score [18]
GCGACTGGGGCAAAGCAGATTACCATAAGGTTGG | 4.66 | 3.29 | -0.663 | -0.34 | -0.207 | -0.451 | -0.273 | -0.203 | -0.607 | 0.381 | -0.011 | 0.122 | 0.273 | -0.0663 | 0.0208 | -0.00555 | -0.248 | -0.153
TGAATGGGGTTAAAGATCAGGGAACGTGGCGTCG | 2.89 | 3.96 | 1.84 | 2.48 | 2.38 | 3.45 | 1.64 | 5 | 1.66 | 2.43 | 1.49 | 3.19 | 1.53 | 1.95 | 6 | 2.88 | 1.23 | 1.58
ATATGTAGGTTAAGGGTTATTCAGGTTGGTTCGC | 7.57 | 7.51 | 3.47 | 3.04 | 2.78 | 2.84 | 1.6 | 2.88 | 2.39 | 1.88 | 1.91 | 2.11 | 1.34 | 0.963 | 2.75 | 2.37 | 1.52 | 1.83
CAAACTAGGTCAAAGGCCAAAGTCGAGCCAACCA | 7.91 | 8.52 | 1.47 | 0.202 | 1.73 | 2.9 | 0.159 | 4.68 | 0.255 | 4.31 | 3.34 | 5.06 | 4.83 | 1.8 | 4.98 | 3.05 | 0.429 | 0.659
CCTTACGGGTCACCCCAGGTTATAGCATCGGAGT | 1.58 | 3.6 | 0.299 | -0.0802 | 2.12 | 5.4 | 0.158 | 4.43 | 0.572 | 3.79 | 3.53 | 5.05 | 4.77 | 0.177 | 5.34 | 5.16 | 1.21 | 1.41
CCAGACAGGTGAAAGGTAAATCAGTCTGGTACGC | 1.86 | 2.8 | 0.0874 | -1.06 | 2.52 | 0.697 | -0.183 | 1.67 | 0.663 | 1.04 | 0.653 | 1.04 | 0.721 | -0.121 | 1.85 | 0.832 | -0.308 | 0.0909
TCAGACAGTTGAAGGTAACTCAGGTACGCAGTCG | 2.22 | 0.0381 | -0.122 | -0.183 | 0.684 | 0.701 | 0.165 | 0.843 | -0.196 | 0.547 | -0.0141 | 0.206 | 0.167 | 1.29 | 0.943 | 1.17 | 0.195 | 0.508
